Bioassay records from PubChem.
HT1080-NT tox: kills 2HG-producing HT-1080-NT fibrosarcoma cells; HT-1080-NT fibrosarcoma viability, CellTiter-Glo ATP luminescence, 48 h; Potency, µM (series often up to 46.1 µM), inactives show at the top dose activity, negative = less viability, most hits filed as cytotoxic; hit rate 1.6% among 360,000; AID 686970;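 further: NT is the 2HG producing partner of a matched IDH1 knockdown line; 0% = DMSO-treated cells and -100% = media-only wells without cells; nearly all actives have a fitted effect of over 55% in size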
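750 cells/well, RPMI + 5% FBS; 2 h settle, compound pin-transfer, 48 h at 37 degrees C. CellTiter-Glo 10 min RT, luminescence. Normalized to DMSO and media-only wells.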
MCF10A rereplic: inducers of DNA re-replication in MCF 10A breast cells; MCF 10A DNA re-replication, Hoechst nuclear intensity, 48 h; Potency, µM (series often up to 46.1 µM), without a hit: at the highest dose activity, positive = re-replication, hits mostly activators; AID 624296; hit rate 2.9% among 350,000; further: % of control where 0% means no effect; nearly all actives have a fitted effect of over 50% in size
KB-3-1 tox: kills parental KB-3-1 adenocarcinoma cells; Potency, µM (doses to about 46.1 µM), usual class: cytotoxic; hit rate 1.4% among 400,000; KB-3-1 viability, CellTiter-Glo ATP luminescence, 72 h; further: on the % scale 0 is the no-effect control and ±100 the full control effect; nearly all actives have a fitted effect of over 60% in size
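Luminescent ATP read-out (CellTiter-Glo) measures survival of drug-naive KB-3-1 cells after 72 h compound exposure at 37 °C. Titration series was screened from lowest to highest concentration, with DMSO vehicle plates as background controls.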
HT1080 IDH1KD tx: kills HT-1080 cells with IDH1 knockdown; Potency, µM (series often up to 46.1 µM), without a hit: at the highest dose activity, negative = toxicity, usual class: cytotoxic; HT-1080 IDH1 knockdown viability, ATP luminescence, 48 h; hit rate 2% among 360,000;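 further: 0% = DMSO wells and -100% = cell-free medium wells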
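Knockdown cells (IDH1KD HT-1080) received compounds 2 h after plating at 750 cells/well and were kept 48 h at 37 °C in 5% FBS RPMI. A CellTiter-Glo luminescence read gave % activity for curve fitting.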
SW480 rereplic: DNA re-replication induction in SW480 cells; SW480 DNA re-replication, Hoechst DNA content imaging, 48 h; Potency, µM (series often up to 46.1 µM), for inactives: top-dose re-replication activation, actives largely listed as activators; hit rate 1.8% among 340,000; AID 624297; further: % of control where 0% means no effect; nearly all actives have a fitted effect of over 55% in size
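SW480 cells exposed to compounds for 48 hr at 37 C, 5% CO2, then Hoechst-stained 40 min. Nuclear DNA content imaged by fluorescence scanning (405 nm excitation, 500-530 nm emission); re-replication scored as increased high-intensity nuclei.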
KB-V1 MDR tox: kills drug-selected multidrug resistant KB-V1 cells. KB-V1 MDR cells viability, CellTiter-Glo, 72 h. Potency, µM (doses to about 46.1 µM), usual class: cytotoxic. hit rate 3.4% among 400,000; further: on the % scale 0 is the no-effect control and ±100 the full control effect; nearly all actives have a fitted effect of over 60% in size
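Cells of the MDR subline KB-V1 are plated, dosed with compound at multiple concentrations, and incubated 72 h at 37 degrees C; CellTiter-Glo is then added and luminescence read after 10 min.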
Active calls of the source: *; i = inactive; ? = inconclusive; nt = not tested or not shown; ! = repeats disagree; [ ] = another dose, or the depositor's remark. Shown are actives, neighbours in structure and some others; about 8% of the full set was active somewhere. The call rests on the fitted dose curve; in most records, active means well fitted curve in the direction sought with a large enough effect; inconclusive means small, poorly fitted or top-dose-only effect, or another doubt; inactive means no such curve, though single readings can be large; an effect the other way counts as inactive or inconclusive. Potency means the concentration at half of the fitted maximal effect.

SMILES	HT1080-NT tox	MCF10A rereplic	KB-3-1 tox	HT1080 IDH1KD tx	SW480 rereplic	KB-V1 MDR tox
COc1cc2ncnc(NCc3ccccc3)c2cc1OC	0%	6.5µM*	i	-5%	-4%	?
CC(Oc1ccc(Cl)cc1Cl)C(=O)NCCCn1ccnc1 (centres undefined)	7%	16µM*	i	11%	-6%	i
O=C(O)Cn1cc(C(=S)N2CCCCC2)c2ccccc21	-1%	0.58µM*	i	4%	-12%	i
Cc1ccc(N(CC(O)COCc2ccco2)S(=O)(=O)c2ccc(C)cc2)cc1 (centres undefined)	-3%	?	i	?	?	21µM*
Cc1ccc(C(C)(C)C)cc1S(=O)(=O)N1CCC(C(=O)N2CCN(c3ccc(O)cc3)CC2)CC1	-8%	?	?	-21%	10%	15µM*
COc1ccccc1/C=C/C1(C(=O)NC2CCCC2)CC(=O)N1c1ccc(F)cc1 (centres undefined)	?	?	i	8.2µM*	16µM*	?
O=C(COc1ccc(F)cc1)NCc1ccc2c(c1)CCN2C(=O)c1ccc(F)cc1	nt	nt	i	nt	nt	i
O=C1c2cccc(OCC(=O)N3CCCc4ccccc43)c2CCN1Cc1ccc(Br)cc1	-27%	?	18µM*	?	?	18µM*
CN(CCCNC(=O)C1CCC(=O)N1Cc1ccccc1Cl)c1ccccc1 (centres undefined)	-2%	13%	i	-16%	5%	23µM*
CCc1nc(-c2cc(S(=O)(=O)N3CCN(c4ccccc4)CC3)ccc2OC)no1	nt	nt	i	nt	nt	i
Cc1cccc(-n2cc(CNCCN3CCOC3=O)c(-c3cccc(F)c3)n2)c1	-19%	-8%	i	?	?	i
Cc1noc(C)c1C(=O)N1CCN(c2ccccc2O)CC1	6%	-3%	i	14%	-5%	i
O=C(NCCN1CCCCC1)c1ccc(Cn2c(SCc3ccccc3)nc3cccnc32)cc1	nt	nt	i	nt	nt	i
CCc1ccccc1NC(=O)c1ccc2c(c1)N(Cc1cccc(Cl)c1)C(=O)c1ccccc1S2(=O)=O	nt	nt	i	nt	nt	i
CCN(c1ccc(OC)cc1)S(=O)(=O)c1ccc2[nH]c3c(c2c1)CCCCC3	nt	nt	8.2µM*	nt	nt	18µM*
CCN(CC)CCNC(=O)c1cc2c(=O)n(C)c3cc(Cl)ccc3c2s1	nt	nt	i	nt	nt	?
Nc1c(C2CCCCC2)c(=O)on1C(=O)c1ccccc1	7%	15µM*	?	13%	6%	i
Cc1ccc(OCCOCCn2c(-c3ccc(Cl)cc3)nc3ccccc3c2=O)cc1	nt	nt	i	nt	nt	i
CC[C@]12c3[nH]c4cc(CCC(=O)N(C)C)ccc4c3CCN1C(=O)[C@@H](CC(=O)NC/C=C(\C)CCC=C(C)C)C[C@@H]2C(=O)N1CCN(C(=O)c2ccco2)CC1	?	?	?	21µM*	?	i
CCN(CC)c1ccc(/C=N/NC(=O)c2ccco2)c(O)c1	?	21µM*	?	?	1.5µM*	i
Oc1ccc(Br)cc1-c1nc2cnccn2c1NC1CCCCC1	?	8%	i	-18%	?	i
CN(C)S(=O)(=O)c1cccc(C(=O)Nc2ccccc2Cl)c1	9%	-1%	i	-15%	-8%	16µM*
Cc1cc(/C=C/c2ccnc3ccccc23)ccc1N(C)C	nt	nt	7.3µM*	nt	nt	13µM*
CSc1ccc(CCNC(=O)c2cc(C)nc3c2c(C)nn3-c2ccccc2)cc1	nt	nt	i	nt	nt	i
CCc1ccccc1NC(=O)CN1CCN(C(=O)CNC(=O)c2ccc(-c3ccccc3)cc2)CC1	-6%[9.24 µM]	5.8µM*	i	?	62%	?
SMILES	HT1080-NT tox	MCF10A rereplic	KB-3-1 tox	HT1080 IDH1KD tx	SW480 rereplic	KB-V1 MDR tox
O=C(NNC(=S)Nc1cccc(C(F)(F)F)c1)c1ccccc1Cl	18µM*	21%	?	?	5%	?
CCCc1ccc(-c2cc(NC(=O)CSc3n[nH]c(N)n3)n(-c3ccccc3)n2)cc1	0%[9.24 µM]	21µM*	i	?	?	i
CCOC(=O)c1cc(-c2ccccc2)n(CCCC(=O)Nc2cc(C)ccc2OC)c1C	nt	nt	i	nt	nt	i
CCOc1cc(C(=O)N/N=C/C(Br)=C/c2ccccc2)cc(OCC)c1OCC	3.7µM*	1.3µM*	?	2.1µM*	?	?
CCCC(=O)N1CCc2cc(OC)c(OC)cc2C1COc1ccc2c(C)cc(=O)oc2c1 (centres undefined)	nt	nt	i	nt	nt	i
CN1C(=O)/C(=C2\SC(N3CCCCCC3)=NC2=O)c2ccccc21	?	23%	?	8%	-2%	2.1µM*
CCN1CCN(C(=O)NC2CCCCC2)CC1	9%	?	i	7%	?	i
CN(CC(=O)Nc1ccccc1Cl)C(=O)c1cccc(S(=O)(=O)N2CCN(Cc3ccccc3)CC2)c1	21µM*	?	i	-6%	10%	?
Oc1ccc(-c2cc(-c3ccc(O)cc3)nc(-c3ccccc3)n2)cc1	12µM*	?	i	?	?	i
COc1cc(C(=O)Nc2cccc(-c3nnc(-c4ccco4)o3)c2)ccc1OC(C)=O	-22%	?	i	-25%	-15%	21µM*
Cc1ccn2cc(C34CC5CC(CC(C5)C3)C4)nc2c1	-1%	?	i	-12%	21µM*	i
O=S(=O)(CCSc1nc2ccccc2o1)c1nc2ccccc2s1	10µM*	?	i	6.3µM*	4.6µM*	i
O=c1[nH]c(CN2CCN(c3ccccc3)CC2)nc2scc(-c3ccccc3)c12	-5%	5.2µM*	?	-1%	?	9.2µM*
COc1cc(OC)c(OC)cc1/C=N/Nc1nc2ccccc2[nH]1	3%	?	i	3%	-7%	i
COC(=O)c1cc(OC)c(OC)c(OC)c1NC(=O)c1cc(=O)n(C)c(=O)n1C	nt	nt	i	nt	nt	i
C[C@]12CC[C@@H]3c4ccc(O)cc4CC[C@H]3[C@@H]1CC[C@@H]2OC(=O)CCC1CCCC1	19%	-11%	i	0%	-3%	i
O=C(CN(c1cccc(C(F)(F)F)c1)S(=O)(=O)c1ccc(Cl)c([N+](=O)[O-])c1)NCc1ccccc1	-1%	3.7µM*	i	-2%	13µM*	i
Cc1cccc(N(CC(=O)Nc2ccccc2-c2ccccc2)S(=O)(=O)c2ccccc2)c1C	-4%	12%	?	1%	nt	21µM*
COc1ccc(-c2nc3ccccc3n3c(-c4cccc(C)c4)c4c(=O)n(C)c(=O)n(C)c4c23)cc1OC	nt	nt	?	nt	nt	i
